# Measured values as given in PubChem BioAssay (Tox21).
# Values joined by “and” are separate entries in the source; they are usually repeats but may differ in a detail not shown here. Identical values can stand only once. Records with an inconclusive call do not appear. A call without a number means that no potency is given here. The source holds several records for some structures; these can differ, active in one and inactive in another. Active and inactive are the calls of the source. Unless noted, calls come from the whole dose curve; as a rule, active = well fitted curve in the direction sought with a large enough effect in the repeat runs; inconclusive = weak or mixed curves; inactive = no such curve, though single readings can be large; an effect the other way counts as inactive or inconclusive.
# What was measured:
# [1] = qHTS assay to identify small molecule antagonists of the vitamin D receptor (VDR) signaling pathway - cell viability counter screen (AID 743225); note: nearly all actives have a fitted effect of over 50% in size; note: potency is the fitted concentration of half-maximal effect
# In short: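 Luminescent cell viability (CellTiter-Glo) in VDR-bla HEK 293T cells after 16 h compound exposure at 37C in the presence of 3 nM final 1-alpha,25-dihydroxy vitamin D3.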
# [2] = qHTS assay to identify small molecule agonists of the NFkB signaling pathway - cell viability counter screen (AID 1159515; calls by dose curve; note: nearly all actives have a fitted effect of over 55% in size; note: potency is the fitted concentration of half-maximal effect)
# In short: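 Parallel cytotoxicity counter screen in ME-180 cells carrying an NFkB-response-element beta-lactamase reporter, 2,000 cells/well. Compound exposure lasted 5 hr at 37 C, 5% CO2. Cell viability was quantified by CellTiter-Glo luminescence.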
# [3] = qHTS assay to identify small molecule agonists of the endoplasmic reticulum stress response signaling pathway - cell viability counter screen (AID 1159517; calls by dose curve; note: nearly all actives have a fitted effect of over 50% in size; note: potency is the fitted concentration of half-maximal effect)
# In short: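 Cytotoxicity of test compounds toward ESRE-bla HeLa cells was assessed after 5 hr exposure. The luminescent CellTiter-Glo signal was measured 30 min after reagent addition.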
# [4] = qHTS assay to identify small molecule antagonists of the retinoid-related orphan receptor gamma (ROR-gamma) signaling pathway - cell viability counter screen (AID 1159520); note: nearly all actives have a fitted effect of over 50% in size; note: potency is the fitted concentration of half-maximal effect
# In short: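 Tet-on ROR gamma CHO cells (1,000/well) were plated 4 hr, given compounds in DMSO for 2 hr at 37 C, then induced with 1 uM final doxycycline for 16 hr. Viability was read as ATP by CellTiter-Glo luminescence after 30 min.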
# [5] = target: Nuclear receptor ROR-gamma (Homo sapiens) (UniProt P51449); assay: qHTS assay to identify small molecule antagonists of the retinoid-related orphan receptor gamma (ROR-gamma) signaling pathway (AID 1159521; note: nearly all actives have a fitted effect of over 50% in size; note: potency is the fitted concentration of half-maximal effect)
# In short: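 CHO cells expressing RORγ under a TET-on promoter, luciferase under RORE control. Dox 1 uM final, 16 h; compounds added 2 h prior. Luminescence decrease measured.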
# [6] = qHTS assay to identify small molecule agonists of the AP-1 signaling pathway - cell viability counter screen (AID 1159525; calls by dose curve; note: nearly all actives have a fitted effect of over 55% in size; note: potency is the fitted concentration of half-maximal effect)
# In short: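 Each titration point was normalised to DMSO and tetra n-octyl ammonium bromide controls. The read was Cell Titer Glo luminescence after 30 min at RT, following 5 h compound exposure of ME-180 AP-1-bla cells at 37 °C.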
# [7] = qHTS assay to identify small molecule agonists of the AP-1 signaling pathway (AID 1159526; calls by dose curve; note: potency is the fitted concentration of half-maximal effect)
# [8] = target: Retinoic acid receptor RXR-alpha (Homo sapiens) (UniProt P19793); assay: qHTS assay to identify small molecule agonists of the RXR signaling pathway (AID 1159527; calls by dose curve; note: nearly all actives have a fitted effect of over 35% in size; note: potency is the fitted concentration of half-maximal effect)
# Sequence of Retinoic acid receptor RXR-alpha (Homo sapiens) (P19793 whole entry, looked up): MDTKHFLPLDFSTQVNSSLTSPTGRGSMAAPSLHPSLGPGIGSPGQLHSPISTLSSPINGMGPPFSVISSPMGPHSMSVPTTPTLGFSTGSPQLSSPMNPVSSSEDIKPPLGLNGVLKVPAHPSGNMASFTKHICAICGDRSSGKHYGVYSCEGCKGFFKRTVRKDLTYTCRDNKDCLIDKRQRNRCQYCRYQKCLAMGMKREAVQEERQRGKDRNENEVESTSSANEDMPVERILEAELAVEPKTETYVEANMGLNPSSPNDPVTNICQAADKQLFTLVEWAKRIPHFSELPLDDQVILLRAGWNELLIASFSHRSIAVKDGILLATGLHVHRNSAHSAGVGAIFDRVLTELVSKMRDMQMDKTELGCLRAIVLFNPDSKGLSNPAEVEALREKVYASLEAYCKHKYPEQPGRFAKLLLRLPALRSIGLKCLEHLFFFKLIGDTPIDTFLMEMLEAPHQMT
# In short: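 Beta-lactamase reporter assay, agonist format. Engineered HEK 293T line, charcoal-stripped FBS at 2%, overnight (16 hr) exposure, fluorescence at 460 and 530 nm after 405 nm excitation.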
# [9] = qHTS assay to identify small molecule agonists of the RXR signaling pathway - cell viability counter screen (AID 1159529); note: nearly all actives have a fitted effect of over 50% in size; note: potency is the fitted concentration of half-maximal effect
# In short: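 Same-well viability check after the LiveBLAzer FRET read: CellTiter-Glo added, luminescence measured after 30 min at room temperature. Reporter HEK 293T cells had been treated with compounds for 16 hr following a 5 hr preincubation.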
# [10] = qHTS assay to identify small molecule antagonists of the retinoid acid receptor (RAR) signaling pathway - cell viability counter screen (AID 1159551); note: nearly all actives have a fitted effect of over 35% in size; note: potency is the fitted concentration of half-maximal effect
# In short: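 ATP-based viability, C3RL4 cells, 6 h at 37 C with 1 uM final retinol co-added after compound; luminescence read 30 min post CellTiter-Glo, RT.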
# [11] = qHTS assay to identify small molecule antagonists of the estrogen related receptor (ERR) signaling pathway - cell viability counter screen (AID 1224818);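 note: series mostly up to about 46 µM; viability measured after 17.5 h of compound exposure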
# In short: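 Quantitative high-throughput viability counter screen in ERR cells. Compounds (DMSO) incubated 17.5 h at 37 C; read-out was CellTiter-Fluor fluorescence.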
# [12] = qHTS assay to identify small molecule antagonists of the estrogen related receptor signaling pathway with the pleiotropic PPARgamma coactivator (PGC) cell viability counter screen (AID 1224822; note: potency is the fitted concentration of half-maximal effect)
# In short: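 Cytotoxicity in the PGC/ERR cell line is assessed with CellTiter-Fluor, read as fluorescence intensity 30 min after reagent addition, following 17.5 h compound treatment at 37 C.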
# [13] = qHTS assay to identify small molecule agonists of the vitamin D receptor (VDR) signaling pathway - cell viability counter screen (AID 743224); note: nearly all actives have a fitted effect of over 50% in size; note: potency is the fitted concentration of half-maximal effect
# In short: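 Compounds were pin-transferred onto VDR-bla cells plated 4 h earlier; following 16 h incubation at 37C, cell viability was quantified by CellTiter-Glo luminescence after 30 min at room temperature.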
# [14] = qHTS assay to identify small molecule antagonists of the retinoic acid receptor (RAR) signaling pathway (AID 1159552; note: nearly all actives have a fitted effect of over 50% in size; note: potency is the fitted concentration of half-maximal effect)
# In short: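 Readout: luciferase luminescence, 30 min post-reagent at RT. Setup: C3RL4 RARE reporter cells, compounds plus retinol 1 uM final, 6 hr incubation at 37 C and 5% CO2.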
# [15] = qHTS assay to identify small molecule agonists of the retinoic acid receptor (RAR) signaling pathway (AID 1159553)
# In short: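 Quantitative high-throughput format: the Tox21 10K library was tested on C3RL4 RARE-luciferase cells for 6 hr at 37 C and 5% CO2, with luminescence measured after a 30 min room-temperature reagent step.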
Compound,Potency [1],Potency [2],Potency [3],Potency [4],Potency [5],Potency [6],Potency [7],Potency [8],Potency [9],Potency [10],outcome [11],Potency [12],Potency [13],Potency [14],Potency [15]
O=c1[nH]cc(F)c(=O)[nH]1,inactive,inactive,inactive,inactive,4.49 µM (active) and inactive,inactive,inactive,28.2 µM (active),45.3 µM (active) and inactive,inactive,inactive,inactive,,,
CC1(C)S[C@@H]2[C@H](NC(=O)[C@H](N)c3ccccc3)C(=O)N2[C@H]1C(=O)O,,inactive,inactive,inactive,,inactive,inactive,inactive,inactive,inactive,,,,,
C/C=C/C=C/C(=O)O,inactive,inactive,inactive,inactive,inactive,inactive,inactive,inactive and 49 µM (active),inactive,inactive,,,inactive,,
CCCCC(CC)C(=O)O (stereo not given),inactive,inactive,inactive,inactive,inactive,inactive,inactive,inactive,inactive,inactive,,,inactive,,
COc1ccc(CN(CCN(C)C)c2ccccn2)cc1,inactive,inactive,inactive,inactive,inactive,inactive,,inactive,40.2 µM (active) and inactive,inactive,inactive,inactive,,inactive,inactive
CCCC[P+](CCCC)(CCCC)CCCC,inactive,inactive,inactive,inactive,inactive,inactive,inactive,inactive,inactive,inactive,,,inactive,,inactive
CN1CCc2cccc3c2[C@H]1Cc1ccc(O)c(O)c1-3,,inactive,inactive,69.3 µM (active),27.6 µM (active) and 20.4 µM (active) and inactive,inactive,inactive,inactive,18.3 µM (active),69.3 µM (active),,,49.5 µM (active) and 16.3 µM (active) and 26.6 µM (active),,
CN(C)CCOC(c1ccccc1)c1ccccc1,,inactive,inactive,inactive,inactive,inactive,49.3 µM (active),inactive,inactive,inactive,inactive,inactive,inactive,,inactive
CC/C(=C(\c1ccccc1)c1ccc(OCCN(C)C)cc1)c1ccccc1,inactive and 15.6 µM (active) and 21.3 µM (active),26.8 µM (active) [middle of 5 runs],49 µM (active) [middle of 4 runs],61.1 µM (active) [middle of 4 runs],27.5 µM (active) [middle of 5 runs],23.9 µM (active) [middle of 5 runs],,,15.5 µM (active) [middle of 5 runs],61.5 µM (active) and 61.1 µM (active) and 54.9 µM (active),,27.6 µM (active),,54.4 µM (active) [middle of 5 runs],
Cc1ncc([N+](=O)[O-])n1CCO,inactive,inactive,inactive,inactive,inactive,inactive,inactive,inactive,inactive,inactive,,,,inactive,inactive
C[C@](N)(Cc1ccc(O)c(O)c1)C(=O)O,,inactive,inactive,inactive,inactive,inactive,inactive,inactive,inactive,inactive,inactive,inactive,,,inactive
O=C1NS(=O)(=O)c2ccccc21,inactive,inactive,inactive,inactive,inactive,inactive,inactive,,inactive,inactive,,,,,inactive
Cc1cccc(C)c1,inactive,inactive,inactive,inactive,inactive,inactive,inactive,inactive,inactive,inactive,,,inactive,,
